Inconclusive results are not listed. Activity calls are given as the source filed them. Calls come from the whole dose curve; as a rule, active = well fitted curve in the direction sought with a large enough effect in the repeat runs; inconclusive = weak or mixed curves; inactive = no such curve, though single readings can be large; an effect the other way counts as inactive or inconclusive.
How the values were obtained:
[1] = qHTS RealTime-Glo MT Cell Viability Assay in HepG2 cells - 40 hour (AID 1224870); note: nearly all actives have a fitted effect of over 50% in size
In short: (§1)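 HepG2 cells (600/well) mixed with RealTime-Glo MT reagent, settled 5 h at 37 C/5% CO2 before compound addition. Nonlytic NanoLuc luminescence from viable-cell prosubstrate reduction read repeatedly during 40 h treatment at 37 C.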

[2] = A CellTox Green Cytotoxicity Assay to monitor cytotoxicity in HEK293 cells - 40 hour (AID 1224871); note: nearly all actives have a fitted effect of over 45% in size
In short: (§2)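 Fluorescence from a DNA-binding dye excluded by viable cells was measured repeatedly in the same HEK293 wells (600 cells/well) during continuous compound exposure at 37 C. Each assay gives one read point: 0, 8, 16, 24, 32 or 40 h.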

[3] = qHTS RealTime-Glo MT Cell Viability Assay in HEK293 cells - 16 hour (AID 1224872); note: top concentration of the series differs between compounds; nearly all actives have a fitted effect of over 50% in size
In short: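 HEK293 cells seeded with NanoLuc/prosubstrate reagent, rested 5 h at 37 C, then dosed and kept at 37 C up to 40 h. Nonlytic real-time luminescence from viable cells read at 0, 8, 16, 24, 32 and 40 h.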

[4] = qHTS RealTime-Glo MT Cell Viability Assay in HepG2 cells - 8 hour (AID 1224873); note: nearly all actives have a fitted effect of over 55% in size
In short: as §1

[5] = qHTS RealTime-Glo MT Cell Viability Assay in HEK293 cells - 40 hour (AID 1224874); conditions: RealTime-Glo luminescence; max response: stronger effect = lower value; note: nearly all actives have a fitted effect of over 50% in size
In short: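 Luminescence, which tracks viable cell number through reduction of the prosubstrate to a NanoLuc substrate, was read over continuous 37 C culture. Cells (600/well) were premixed with reagent and rested 5 h before 23 nL of compound in DMSO was pinned.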

[6] = A CellTox Green Cytotoxicity Assay to monitor cytotoxicity in HEK293 cells - 24 hour (AID 1224875); note: series mostly up to about 77 µM; nearly all actives have a fitted effect of over 45% in size
In short: as §2

[7] = A CellTox Green Cytotoxicity Assay to monitor cytotoxicity in HepG2 cells - 16 hour (AID 1224876); note: nearly all actives have a fitted effect of over 45% in size
In short: (§3)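 Real-time cytotoxicity: fluorescence of a cell-impermeant cyanine dye binding DNA of dead HepG2 cells, measured repeatedly (0–40 h) during compound exposure at 37 C. Cells seeded 600/well with reagent, dosed after 5 h.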

[8] = qHTS RealTime-Glo MT Cell Viability Assay in HepG2 cells - 32 hour (AID 1224877); note: nearly all actives have a fitted effect of over 55% in size
In short: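 HepG2 cells (600/well) were dispensed with RealTime-Glo reagents, incubated 5 h at 37 °C, then treated with compounds in DMSO for up to 40 h. Nonlytic NanoLuc luminescence reflecting viable cells was read at each stated time point.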

[9] = A CellTox Green Cytotoxicity Assay to monitor cytotoxicity in HepG2 cells - 24 hour (AID 1224878); note: nearly all actives have a fitted effect of over 45% in size
In short: as §3

[10] = A CellTox Green Cytotoxicity Assay to monitor cytotoxicity in HepG2 cells - 40 hour (AID 1224879); note: nearly all actives have a fitted effect of over 40% in size
In short: as §3
% is set by controls: 0 for no effect and ±100 for the full control effect.

CCSC(=O)Cl
inactive: Potency [1] | Potency [2] | Potency [3] | outcome [4] | max response [5] 15.5% | Potency [6] | Potency [7] | Potency [8] | Potency [9] | Potency [10]

CNC(=O)NC(O)C(Cl)(Cl)Cl (configuration not stated)
inactive: Potency [1] | Potency [2] | Potency [3] | outcome [4] | max response [5] 9.22% | Potency [6] | Potency [7] | Potency [8] | Potency [9] | Potency [10]

CCOC(=O)CCl
inactive: Potency [1] | Potency [2] | Potency [3] | outcome [4] | max response [5] 14.4% | Potency [6] | Potency [7] | Potency [8] | Potency [9]

O=C(CCl)NCO
inactive: Potency [1] | Potency [2] | Potency [3] | outcome [4] | max response [5] 1.67% | Potency [6] | Potency [7] | Potency [8] | Potency [9] | Potency [10]

CCc1ccc(C2CCNCC2)cc1
inactive: Potency [1] | Potency [2] | Potency [3] | outcome [4] | max response [5] 7.03% | Potency [6] | Potency [7] | Potency [8] | Potency [9] | Potency [10]

CC(C)N(Cc1ccccc1)C(=O)C(C)(C)C
inactive: Potency [1] | Potency [2] | Potency [3] | outcome [4] | max response [5] -9.28% | Potency [6] | Potency [7] | Potency [8]

CC(C)(O)C(Cl)(Cl)Cl
inactive: Potency [1] | Potency [2] | Potency [3] | outcome [4] | max response [5] 4.01% | Potency [6] | Potency [7] | Potency [8] | Potency [9] | Potency [10]

COC(=O)[C@@H](N)CCCN/C(N)=N/[N+](=O)[O-]
inactive: Potency [1] | Potency [2] | Potency [3] | outcome [4] | max response [5] 6.22% | Potency [6] | Potency [7] | Potency [8] | Potency [9] | Potency [10]

C[C@]12C=CC(=O)C=C1CC[C@@H]1[C@@H]2CC[C@@]2(C)[C@H]1CC[C@]2(C)O
inactive: Potency [1] | Potency [2] | Potency [3] | outcome [4] | max response [5] -19.7% | Potency [6] | Potency [7] | Potency [8] | Potency [9]

CC(Cl)(Cl)Cl
inactive: Potency [1] | Potency [2] | Potency [3] | outcome [4] | max response [5] -1.28% | Potency [6] | Potency [7] | Potency [8] | Potency [9] | Potency [10]

Cc1ccc2c(c1)C1CN(C)CCC1N2 (configuration not stated)
inactive: activity change, negative = cytotoxic [1] 2.24% [at 15.8 µM] | cytotoxicity increase [2] -9.63% [at 15.8 µM] | activity change, negative = cytotoxicity [3] -1.2% [at 15.8 µM] | viability change, negative = cytotoxic [4] -2.24% [at 15.8 µM] | max response [5] 2.17% | activity change [6] 0.918% [at 15.8 µM, stronger effect = higher value] | cytotoxicity increase [7] 12.2% [at 15.8 µM] | activity change, negative = cytotoxic [8] -0.204% [at 15.8 µM] | cytotoxicity [9] 11.8% [at 15.8 µM]

CC1=C2[C@H]3OC(=O)[C@@H](C)[C@@H]3CC[C@@]2(C)C=CC1=O
inactive: Potency [1] | Potency [2] | Potency [3] | outcome [4] | max response [5] 10.1% | Potency [6] | Potency [7] | Potency [8] | Potency [9]

CC1N=C(N)OC1c1ccccc1 (configuration not stated)
inactive: Potency [1] | Potency [2] | Potency [3] | outcome [4] | max response [5] -2.35% | Potency [6] | Potency [7] | Potency [8] | Potency [9] | Potency [10]

CCCCCCC1CCOC1=O (configuration not stated)
inactive: Potency [1] | Potency [2] | Potency [3] | outcome [4] | max response [5] -0.816% | Potency [6] | Potency [7] | Potency [8] | Potency [9] | Potency [10]

C=CCN1CC[C@]23CCCC[C@H]2[C@H]1Cc1ccc(O)cc13
inactive: Potency [1] | Potency [2] | Potency [3] | outcome [4] | max response [5] 1.5% | Potency [6] | Potency [7] | Potency [8] | Potency [9] | Potency [10]

CC[C@@H](CO)NC(=O)[C@@H]1C=C2c3cccc4c3c(cn4C)C[C@H]2N(C)C1
inactive: Potency [1] | Potency [2] | Potency [3] | outcome [4] | max response [5] -3.36% | Potency [6] | Potency [7] | Potency [8] | Potency [9] | Potency [10]

O=C(Cl)CCl
inactive: Potency [1] | Potency [2] | Potency [3] | outcome [4] | max response [5] 0.179% | Potency [6] | Potency [7] | Potency [8] | Potency [9] | Potency [10]

COc1ccc2c(C(=O)c3ccc(Cl)cc3)c(C)n(CC(=O)O)c2c1
inactive: Potency [1] | Potency [2] | Potency [3] | outcome [4] | max response [5] 3.79% | Potency [6] | Potency [7] | Potency [8] | Potency [10]

CCCC(C)C1(CC)C(=O)N=C(S)NC1=O (configuration not stated)
inactive: Potency [1] | Potency [2] | Potency [3] | outcome [4] | max response [5] 1.79% | Potency [6] | Potency [7] | Potency [8] | Potency [9] | Potency [10]

Cc1cc(OC(=O)N(C)C)nn1C(=O)N(C)C
inactive: Potency [1] | Potency [2] | Potency [3] | outcome [4] | max response [5] 2% | Potency [6] | Potency [7] | Potency [8] | Potency [9] | Potency [10]

CCOC(=O)CC(SP(=S)(OC)OC)C(=O)OCC (configuration not stated)
inactive: Potency [1] | Potency [2] | Potency [3] | outcome [4] | max response [5] 11.4% | Potency [6] | Potency [7] | Potency [8] | Potency [9] | Potency [10]

O=C(Cl)OCc1ccccc1
inactive: Potency [1] | Potency [2] | Potency [3] | outcome [4] | max response [5] 10.6% | Potency [6] | Potency [7] | Potency [8] | Potency [10]

CON(C)C(=O)Nc1ccc(Br)cc1
inactive: Potency [1] | Potency [2] | Potency [3] | outcome [4] | max response [5] -9.38% | Potency [6] | Potency [7] | Potency [8] | Potency [9] | Potency [10]

N#CN=C1SCCN1Cc1ccc(Cl)nc1
inactive: Potency [1] | Potency [2] | Potency [3] | outcome [4] | max response [5] -3.59% | Potency [6] | Potency [7] | Potency [8] | Potency [9] | Potency [10]
